From PubChem BioAssay come the findings set out here.

SMILES strings stand for the structures. Values without a mark were called inactive. The source made the active and inactive calls. Cut-off read from the data, not from the text of the source: active = inhibition above about 28%; inactive = the rest.

The nature of the assay: StAR promoter reporter inhibitors, counter-screen for LRH-1 inverse agonist project, cell-based, luminescence, high throughput (AID 651611). The settings on record: StAR promoter luciferase reporter counterscreen, at 3.6 µM, hits give high values.
A word on the inhibition: it is the relative decrease from the control value, in per cent. Take `O=C(CCl)Nc1cc2[nH]c(=O)[nH]c2cc1Br`: the inhibition was 71.3% (active). As for `Cc1cccc(/C=C(\c2nc3ccccc3[nH]2)S(=O)(=O)c2ccccc2)c1`, the inhibition is 43.2% (active). As for `CN(C)CCC(=O)N1C/C(=C/c2ccccc2)C(=O)/C(=C\c2ccccc2)C1`, the figure is 61.4% (active); as for `C=CC(=O)N1C/C(=C/c2ccc(Cl)cc2)C(=O)/C(=C\c2ccc(Cl)cc2)C1`, 17.8%.

With `CCN(Cc1ccc(OC)c(F)c1)C(=O)CCl`, the inhibition was 31.7% (active).

As for `CC(C)(C)c1ccc(Oc2ccc(NC(=O)C3CC=CCC3C(=O)O)cc2)cc1` (stereo not given), the inhibition is 1.67%. The value for `COc1ccc(CCNc2ncnc3sc(C)cc23)cc1OC` was 35.5% (active). `CCCCCc1c(CC)ncn1CCc1ccccc1OC`: the inhibition was -2.24%. For the compound `Cc1ccc(NC(=O)C2=C(c3ccccc3)S(=O)(=O)CCS2(=O)=O)cc1`, the inhibition was 11%.

With `O=C(CCl)N1CCN(S(=O)(=O)Cc2ccccc2)CC1`, the inhibition is 25.3%. As for `COc1ccc(OC)c(N(CCN2C(=O)c3ccccc3C2=O)C(=O)CCl)c1`, the figure is 10.9%. Turning to `CC(=O)c1c(C)[nH]c(C(=O)COc2cc(C)ccc2C(C)C)c1C`, the inhibition is 21.1%. As to `COc1ccc(/C=C/c2nc3ccccc3c(=O)o2)cc1`, the inhibition was 38.6% (active). On to `O=C(NCCOc1cccnc1)c1ccc(OC2CCN(Cc3ccccn3)CC2)cc1`, for which the inhibition is 90.8% (active). Turning to `CC1C/C(=C/c2ccncc2)C(=O)/C(=C/c2ccncc2)C1` (stereo not given), the inhibition was 17.3%.

With `Cc1ccc(C(=O)Sc2cccccc2=O)cc1`, the inhibition was 98.1% (active). Take `Cc1ccc(-c2nc(NC(=O)c3nn(C)cc3[N+](=O)[O-])sc2C)cc1`: the inhibition was 18.9%. For `O=C(CCCc1ccccc1)c1ccc2c(c1)OCCO2`, the inhibition was 62.5% (active).

On to `O=C(CSc1ncccc1C(=O)O)Nc1ccc2c(c1)OCCO2`, for which the inhibition was 4.26%. As for `Cc1nnsc1C(=O)NC1CCCc2c1cnn2-c1ccc(C(C)(C)C)cc1` (stereo not given), the figure is 29.2% (active); as for `Cc1scc(C(=O)N/N=C/c2ccc([N+](=O)[O-])o2)c1C`, 42.8% (active); as for `CCOc1ccc(-c2cc(CCCC(=O)Nc3cccc(OC)c3)no2)cc1`, 40.6% (active). With `O=C1/C(=C\c2ccccc2)CN(C(=O)CCN2CCCCC2)C/C1=C/c1ccccc1`, the inhibition is 56.7% (active). For the compound `CC(=O)NC(c1cccc([N+](=O)[O-])c1)c1ccc2cccnc2c1O` (stereo not given), the inhibition was 85.6% (active). With `COc1cccc(C2=CC(=O)CC(C)(C)C2)n1`, the inhibition was 9.54%.

As for `CCCCCCCCCC[n+]1cccc2c3ccccc3ccc21`, the inhibition was 83.3% (active).

Consider `Cc1ccnc2c1ccc1cccnc12`, for which the inhibition was 82.7% (active). The value for `CC(C)(C)C(=O)Nc1cc2nn(-c3ccccc3)nc2cc1Cl` was 48.3% (active); that for `O=C(NCCc1c[nH]c2ccccc12)c1ccc([N+](=O)[O-])o1` was 15.7%.

For `N#Cc1cccc(C=C(C(=O)c2ccccc2)c2ccccc2)c1`, the inhibition is 18.6%. As to `CC1C/C(=C\c2cccnc2)C(=O)/C(=C/c2cccnc2)C1` (stereo not given), the inhibition was 61.9% (active).

Regarding `O=C(CCl)N(c1ccccc1)c1c[nH]c2ccccc12`, the inhibition was 62.4% (active). As to `Cc1cc(C)c(C#N)c(Sc2nc(C)c([N+](=O)[O-])c(C)c2C#N)n1`, the inhibition is 3.51%.

Consider `O=C1C=CC2(C=C1)O[C@H](Cc1ccccc1)[C@@H](Cc1ccccc1)O2`, for which the inhibition is 37% (active).

For `C=CC(=O)N1C/C(=C/c2ccccc2)C(=O)/C(=C\c2ccccc2)C1`, the inhibition is -2.93%. Take `COc1ccc(NS(=O)(=O)c2ccc3c(c2)OCCO3)cc1OC`: the inhibition was 10.4%. Consider `COc1ccc(NC(=O)/C(Cl)=C(/Cl)S(=O)Cc2ccccc2)cn1` (stereo not given), for which the inhibition was 56.1% (active). As for `c1ccc2c(c1)CCN(c1ncnc3c1[nH]c1ccccc13)C2`, the inhibition was 25.5%. With `CC1CCC/C=C/C(=O)c2c(O)cc(O)cc2CC(=O)O1` (stereo not given), the inhibition is 8.63%. `Cn1cnc([N+](=O)[O-])c1Oc1ccc2ccccc2c1`: the inhibition is 38.9% (active).
